# Screening data: PubChem BioAssay, National Center for Advancing Translational Sciences (NCATS)
# Compounds with a hit are over-represented: about 3.9% of the library has one in this group of screens.
# S2 tox: reduces viability in counter-screen for ATXN expression inhibitors; 400,000 compounds, 0.49% hits; AID 651635; S2 cells (HEK-293 line with an ATXN2-luciferase reporter) viability, CellTiter-Fluor protease fluorescence, 24 h; Potency, µM (highest dose often 56.7 µM), most hits filed as cytotoxic; note: nearly all actives have a fitted effect of over 40% in size
# TGFb SMAD3 inh: blocks TGF-b signaling. HepG2 CAGA-GFP TGF-b/SMAD3 reporter, GFP fluorescence, 18 h; TGF-beta stimulated, 500 pg/mL final. Potency, µM (doses to about 46.1 µM), without a hit: at the highest dose activity, negative = inhibition, hits mostly inhibitors. 410,000 compounds, 1.2% hits. AID 588855; note: % is set by controls: 0 for no effect and ±100 for the full control effect; nearly all actives have a fitted effect of over 65% in size
#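 Per well, imaged GFP fluorescence of HEPG2 CAGA-GFP cells gives the signal; cells get compound, then TGF-beta (500 pg/mL final), 18 h at 37 degrees C; %Activity versus -TGF-beta and +DMSO controls.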
# HT1080 IDH1KD tx: toxicity to HT-1080 IDH1 knockdown cells (counter line); Potency, µM (highest dose often 46.1 µM), without a hit: top-dose activity, negative = toxicity, hits mostly cytotoxic; 360,000 compounds, 2% hits; HT-1080 IDH1 knockdown viability, ATP luminescence, 48 h;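 note: 0% = DMSO wells and -100% = cell-free medium wells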
#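 Luminescent ATP read-out (CellTiter-Glo, 10 min at room temperature) after 48 h compound exposure at 37 °C gave viability of IDH1-knockdown HT-1080 cells. Activity was normalised to DMSO and cell-free wells, then fitted as concentration-response curves.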
# HepG2 viability: kills HepG2 cells in TGF-b inhibitor counter-screen; HepG2 CAGA-GFP viability, ATP luminescence, 18 h; 410,000 compounds, 0.76% hits; Potency, µM (series often up to 46.1 µM), without a hit: at the top dose activity change, negative = cytotoxicity, hits mostly cytotoxic
#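 HepG2 CAGA-GFP cells (1000/well, DMEM with 1% FBS) received compound, then TGF-beta at 500 pg/mL final, and were incubated 18 hours at 37 degrees C. Viability was read by CellTiter-Glo luminescence. Media-only wells were set as complete cell-killing and DMSO as no toxicity.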
# ATXN2 expr inh: reduces ATXN2 reporter expression in HEK-293 cells; HEK-293 ATXN2-luciferase reporter, luminescence, 24 h; Potency, µM (series often up to 57 µM), for inactives: top-dose activity change, negative = inhibition, hits mostly inhibitors; 360,000 compounds, 0.72% hits; AID 1745845; note: % is set by controls: 0 for no effect and ±100 for the full control effect; nearly all actives have a fitted effect of over 55% in size
#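 qHTS (up to 57 uM final) was run with 24 h compound exposure of reporter cells at 37 °C. Each well was multiplexed: SteadyGlo luminescence measured ATXN2-luciferase expression after a fluorogenic Gly-Phe-AFC viability readout (25 uM final).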
# HT1080-NT tox: kills 2HG-producing HT-1080-NT fibrosarcoma cells | HT-1080-NT fibrosarcoma viability, CellTiter-Glo ATP luminescence, 48 h | Potency, µM (highest dose often 46.1 µM), for inactives: at the top dose activity, negative = less viability, usual class: cytotoxic | 360,000 compounds, 1.6% hits;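 note: NT is the 2HG producing partner of a matched IDH1 knockdown line; 0% = DMSO-treated cells and -100% = media-only wells without cells; nearly all actives have a fitted effect of over 55% in size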
#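 Luminescent CellTiter-Glo readout after 48 hours of compound exposure at 37 degrees C defined viability of HT-1080-NT cells. Activity was normalized to DMSO wells and cell-free media wells; concentration-response curves were fitted and assigned curve classes.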
# Active calls of the source: *; i = inactive; ? = inconclusive; · = no result given; ! = a repeat was not active. Calls come from the whole dose curve; as a rule, active = well fitted curve in the direction sought with a large enough effect; inconclusive = small, poorly fitted or top-dose-only effect, or another doubt; inactive = no such curve, though single readings can be large; an effect the other way counts as inactive or inconclusive. Potency is the fitted concentration of half-maximal effect.
SMILES,S2 tox,TGFb SMAD3 inh,HT1080 IDH1KD tx,HepG2 viability,ATXN2 expr inh,HT1080-NT tox
CN(C)CCC=C1c2ccccc2COc2ccc(CC(=O)O)cc21,·,·,·,·,2.0%,·
COc1ccc(N=C2C(=S)N(c3ccc(OC)cc3)C(=NS(=O)(=O)c3ccccc3)N2c2ccccc2)cc1,?,-8.0%,11.3%,-3.8%,33.0%,-3.2%
CC(Oc1ccccc1)C(=O)N(CCC1=CCCCC1)c1c(N)n(Cc2ccccc2)c(=O)[nH]c1=O (configuration not stated),i,17.8µM*,?,-79.6%,-3.0%,23.1µM*
CC[C@]12c3[nH]c4cc(CCC(=O)N(C)C)ccc4c3CCN1C(=O)[C@@H](CC(=O)NC/C=C(\C)CCC=C(C)C)C[C@@H]2C(=O)N1CCN(C(=O)c2ccco2)CC1,?,?,20.6µM*,-45.6%,?,?
O=S(=O)(c1ccccc1)N(CC(O)Cn1c2ccccc2c2ccccc21)c1ccccc1 (configuration not stated),?,?,?,-40.1%,?,?
COCCCNC(=O)c1sc2nc(C)c(C(=O)Nc3ccc(C)cc3C)c(-c3ccc(Cl)cc3)c2c1N,?,-0.1%,·,-10.0%,?,·
COc1ccc(OCCN2CCC(C(=O)NC(c3ccc(OC)cc3)c3ccccn3)CC2)cc1 (configuration not stated),i,0.0%,-2.1%,-24.1%,2.3%,-4.8%
CO[C@H]1[C@H](NC(=O)c2ccco2)c2ccccc2C12CCN(Cc1cnc(N(C)C)s1)CC2,i,·,·,·,·,·
CCOc1ccc(CCNC(=O)Cn2c(-c3cccs3)cc3cc(F)ccc32)cc1OCC,11.2µM*,?,·,-62.4%,22.4µM*,·
COc1cc2c(-c3ccccc3)c(C)oc2cc1/C=N/NC(N)=S,i,?,-12.9%,6.31µM*,·,-14.5%
O=C(Nc1ccccc1C(F)(F)F)c1ccc2oc(=O)c(S(=O)(=O)c3ccc(F)cc3)cc2c1,i,?,·,-50.4%,?,·
COc1ccccc1C(=O)N[C@@H]1c2ccccc2C2(CCN(Cc3cccnc3)CC2)[C@H]1O,i,·,·,·,·,·
Cc1ccc(-c2c3c(=O)n(C)c(=O)n(C)c3c3n2-c2ccccc2NC3c2ccc(C)cc2O)cc1 (configuration not stated),?,6.31µM*,·,-96.7%,?,·
O=C(CSc1ccccc1)N1CCN(S(=O)(=O)c2ccccc2)CC1,i,-0.5%,-3.0%,-2.2%,-0.6%,10.5%
CCOc1cc(C)c(C(C)C)cc1S(=O)(=O)n1cnc(C)c1,i,-27.2%,11.6µM*,-27.4%,-18.2%,?
COc1ccc(CCNC(=O)c2cc(-c3ccc(C)cc3)nc3n[nH]c(-c4ccc(F)cc4)c23)cc1OC,i,4.9%,·,-17.8%,-18.1%,·
O=C(COc1ccc(F)cc1)Nc1ccccc1C(=O)OCc1cc(=O)n2nc(C3CC3)sc2n1,i,-2.6%,·,3.1%,15.0%,·
COc1ccc(-n2nc3c(c2NC(=O)CCl)CSC3)cc1,?,?,7.31µM*,-44.0%,-28.4%,20.6µM*
O=C(Nc1ccccc1F)c1coc(=O)c(Br)c1,?,11.7%,7.1%,2.3%,24.8%,1.7%
COc1cc(-c2cc(NC=O)c3ncc(-c4ccc(C(C)=O)cc4)n3c2)ccc1O,i,?,18.4µM*,-30.6%,-4.9%,?
CC(C)c1ccc(NC(=O)CN2C(=O)COc3ccc(S(=O)(=O)N4CCCCC4)cc32)cc1,·,-6.1%,·,-12.5%,·,·
CC(C)C(=O)NC(=S)Nc1ccc(S(=O)(=O)N(C)Cc2ccccc2)cc1,i,?,20.6µM*,1.3%,-21.3%,?
O=C(O)CCCCCCCCc1cn(Cc2ccc(C(=O)c3ccccc3)cc2)nn1,i,7.94µM*,4.61µM*,-24.4%,-13.9%,3.66µM*
CCOC(=O)C(=NCC1CCCO1)NNc1ccccc1Cl (configuration not stated),i,-4.6%,-3.3%,1.26µM*,-9.3%,10.1%
CC(C)C(N)c1csc(Nc2ccc(C(=O)N(C)Cc3ccccc3)cn2)n1 (configuration not stated),?,-2.2%,14.6µM*,-18.6%,-30.8%,14.6µM*
CCOC(=O)N1CCc2c(sc3c2c(=O)n(Cc2ccccc2)c(=O)n3Cc2ccccc2Cl)C1,·,0.2%,·,5.8%,·,·
CC(CNC(=S)Nc1cc(F)cc(F)c1)CSc1ccc(Cl)cc1 (configuration not stated),?,17.8µM*,?,-74.7%,?,18.4µM*
